Data from the supplement of paper PMC9262897, “Low-cost anti-mycobacterial drug discovery using engineered E. coli” (Nature Communications, 2022).
Where a name gives a salt, the structure may show the parent alone. ± gives the standard deviation of the averaged measurements.

How the values were obtained:
Assay in all cases: growth (OD600 after 10 h); higher = more growth (less inhibition)
[1] = system: E. coli TESEC Alr+ wild-type control; conditions: compound 0.1 mM; raw OD600 reference: median of DMSO wells 0.241, cell-free background 0.041
Procedure: (§1)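 TESEC Mtb Alr E. coli, or the Alr+ wild-type control, in 384-well plates with Prestwick library compounds at 0.1 mM and 1% DMSO, across arabinose induction levels of 1E3 to 1E7 nM. Growth is read as OD600 after 10 h at 37 °C in triplicate biological replicates.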

E. coli TESEC Mtb Alr [2] = conditions: compound 0.1 mM
Procedure: as §1

E. coli TESEC Mtb Asd = conditions: compound 0.1 mM
Procedure: (§2)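 TESEC E. coli strains in which the native enzyme is deleted and replaced by arabinose-inducible Mtb Asd, DapB, CysH or TrpD, each grown in its selective medium. Strains were screened against the Prestwick library at 0.1 mM and 1% DMSO in 384-well format at low and high arabinose induction. Growth is read as OD600 after 10 h in triplicate.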

E. coli TESEC Mtb DapB = conditions: compound 0.1 mM
Procedure: as §2

E. coli TESEC Mtb Alr [3] = conditions: compound 0.1 mM; remark: listed apart in the source
Procedure: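 TESEC Mtb Alr E. coli (ΔaraC ΔtolC ΔentC Δalr ΔdadX, arabinose-inducible Mtb Alr) or the Alr+ wild-type control strain, grown in defined M9-fructose medium without D-alanine in 96-well plates with Prestwick library compounds at 0.1 mM and 1% DMSO. Low Alr induction is 0.1 µM arabinose and high induction is 10 mM arabinose.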

[4] = arabinose 1000 nM, raw OD600 reference: median of DMSO wells 0.294, cell-free background 0.041
[5] = arabinose 10000 nM, raw OD600 reference: median of DMSO wells 0.264, cell-free background 0.041
[6] = arabinose 100000 nM, raw OD600 reference: median of DMSO wells 0.201, cell-free background 0.041
[7] = arabinose 1000000 nM, raw OD600 reference: median of DMSO wells 0.193, cell-free background 0.041
[8] = arabinose 10000000 nM, raw OD600 reference: median of DMSO wells 0.146, cell-free background 0.041
[9] = arabinose induction (level): High, raw OD600 reference: median of DMSO wells 0.331, cell-free background 0.041
[10] = arabinose induction (level): Low, raw OD600 reference: median of DMSO wells 0.417, cell-free background 0.041
[11] = arabinose induction (level): High, raw OD600 reference: median of DMSO wells […], cell-free background 0.041
[12] = arabinose induction (level): Low, raw OD600 reference: median of DMSO wells 0.227, cell-free background 0.041
[13] = arabinose 100 nM, raw OD600 reference: median of DMSO wells 0.413, cell-free background 0.052
[14] = arabinose 10000000 nM, raw OD600 reference: median of DMSO wells […], cell-free background 0.052

| SMILES | growth [1] | growth (E. coli TESEC Mtb Alr [2]; [4]) | growth (E. coli TESEC Mtb Alr [2]; [5]) | growth (E. coli TESEC Mtb Alr [2]; [6]) | growth (E. coli TESEC Mtb Alr [2]; [7]) | growth (E. coli TESEC Mtb Alr [2]; [8]) | growth (E. coli TESEC Mtb Asd; [9]) | growth (E. coli TESEC Mtb Asd; [10]) | growth (E. coli TESEC Mtb DapB; [11]) | growth (E. coli TESEC Mtb DapB; [12]) | growth (E. coli TESEC Mtb Alr [3]; [13]) | growth (E. coli TESEC Mtb Alr [3]; [14]) |
| --- | --- | --- | --- | --- | --- | --- | --- | --- | --- | --- | --- | --- |
| C[C@]12C/C(=C/O)C(=O)C[C@@H]1CC[C@@H]1[C@@H]2CC[C@@]2(C)[C@H]1CC[C@]2(C)O [Oxymetholone] | 0.162 ± 0.002 | 0.293 ± 0.0078 | 0.241 ± 0.025 | 0.244 ± 0.014 | 0.101 ± 0.0039 | 0.177 ± 0.0058 | 0.124 ± 0.0085 | 0.226 ± 0.043 | 0.158 ± 0.013 | 0.194 ± 0.019 | 0.379 ± 0.019 | 0.252 ± 0.004 |
| CC(C)CC(N(C)C)C1(c2ccc(Cl)cc2)CCC1 (stereo unspecified) [Sibutramine HCl] | 0.198 ± 0.0063 | 0.264 ± 0.0096 | 0.269 ± 0.0079 | 0.193 ± 0.032 | 0.131 ± 0.0058 | 0.137 ± 0.0051 | 0.213 ± 0.043 | 0.37 ± 0.098 | 0.161 ± 0.014 | 0.185 ± 0.012 | 0.414 ± 0.0078 | 0.35 ± 0.014 |
| O[C@@H]1CCCC[C@H]1N1CCC(c2ccccc2)CC1 [L(-)-vesamicol hydrochloride] | 0.216 ± 0.0031 | 0.281 ± 0.014 | 0.251 ± 0.0068 | 0.176 ± 0.012 | 0.182 ± 0.0074 | 0.141 ± 0.0046 | 0.294 ± 0.048 | 0.381 ± 0.016 | 0.194 ± 0.018 | 0.201 ± 0.015 | 0.414 ± 0.012 | 0.358 ± 0.0053 |
| CC(C)C[C@H]1C(=O)N2CCC[C@H]2[C@]2(O)O[C@](NC(=O)[C@@H]3C=C4c5cccc6[nH]c(Br)c(c56)C[C@H]4N(C)C3)(C(C)C)C(=O)N12 [Bromocryptine mesylate] | 0.108 ± 0.0027 | 0.112 ± 0.058 | 0.108 ± 0.0015 | 0.187 ± 0.12 | 0.0887 ± 0.025 | 0.191 ± 0.013 | 0.208 ± 0.056 | 0.117 ± 0.047 | 0.236 ± 0.07 | 0.229 ± 0.018 | 0.401 ± 0.0088 | 0.323 ± 0.067 |
| C[C@@H]1O[C@@H](O[C@@H]2C=C3CC[C@@H]4[C@H](CC[C@]5(C)[C@@H](c6ccc(=O)oc6)CC[C@]45O)[C@@]3(C)CC2)[C@H](O)[C@H](O)[C@H]1O [Proscillaridin A] | 0.182 ± 0.0085 | 0.247 ± 0.0077 | 0.256 ± 0.016 | 0.13 ± 0.0072 | 0.108 ± 0.0053 | 0.134 ± 0.0043 | 0.117 ± 0.0017 | 0.234 ± 0.021 | 0.163 ± 0.004 | 0.173 ± 0.019 | 0.405 ± 0.009 | 0.267 ± 0.0065 |
| C[CH2][Hg][S]c1ccccc1C(=O)[O-].[Na+] [Thimerosal] | 0.0433 ± 0.0046 | 0.162 ± 0.018 | 0.117 ± 0.01 | 0.0992 ± 0.0084 | 0.04637 ± 0.00025 | 0.0615 ± 0.0003 | 0.0491 ± 0.0015 | 0.0488 ± 0.0015 | 0.207 ± 0.019 | 0.214 ± 0.014 | 0.355 ± 0.036 | 0.0589 ± 0.0027 |
| O=C(CCCN1CCC(n2c(=O)[nH]c3ccccc32)CC1)c1ccc(F)cc1 [Benperidol] | 0.181 ± 0.0021 | 0.269 ± 0.0074 | 0.263 ± 0.0054 | 0.179 ± 0.036 | 0.135 ± 0.0025 | 0.149 ± 0.0063 | 0.357 ± 0.062 | 0.434 ± 0.086 | 0.187 ± 0.026 | 0.21 ± 0.0039 | 0.411 ± 0.016 | 0.26 ± 0.02 |
| C[C@]12CC[C@@H](O)C[C@H]1CC[C@@H]1[C@@H]2CC[C@]2(C)C(=O)CC[C@@H]12 [3-alpha-Hydroxy-5-beta-androstan-17-one] | 0.129 ± 0.0054 | 0.135 ± 0.0032 | 0.114 ± 0.0066 | 0.131 ± 0.015 | 0.0604 ± 0.00044 | 0.0824 ± 0.00098 | 0.118 ± 0.0061 | 0.171 ± 0.018 | 0.122 ± 0.0084 | 0.135 ± 0.013 | 0.354 ± 0.027 | 0.0844 ± 0.0097 |
